Results on 14 compounds are retold here after PubChem BioAssay.

The term remaining activity denotes the signal under treatment as a percentage of the control signal.

The target of test [1] is ATP-dependent translocase ABCB1 (Homo sapiens) (UniProt P08183). The experiment in a line: P-glycoprotein substrate transport blockade – cell-based (AID 377; in the data active = fluorescence slope change above about 50%). The following applies: MDR1-expressing cells, fluorescent substrate accumulation slope; stronger effect = higher value; concentration not given here.
Sequence of ATP-dependent translocase ABCB1 (Homo sapiens) (P08183 whole entry, looked up): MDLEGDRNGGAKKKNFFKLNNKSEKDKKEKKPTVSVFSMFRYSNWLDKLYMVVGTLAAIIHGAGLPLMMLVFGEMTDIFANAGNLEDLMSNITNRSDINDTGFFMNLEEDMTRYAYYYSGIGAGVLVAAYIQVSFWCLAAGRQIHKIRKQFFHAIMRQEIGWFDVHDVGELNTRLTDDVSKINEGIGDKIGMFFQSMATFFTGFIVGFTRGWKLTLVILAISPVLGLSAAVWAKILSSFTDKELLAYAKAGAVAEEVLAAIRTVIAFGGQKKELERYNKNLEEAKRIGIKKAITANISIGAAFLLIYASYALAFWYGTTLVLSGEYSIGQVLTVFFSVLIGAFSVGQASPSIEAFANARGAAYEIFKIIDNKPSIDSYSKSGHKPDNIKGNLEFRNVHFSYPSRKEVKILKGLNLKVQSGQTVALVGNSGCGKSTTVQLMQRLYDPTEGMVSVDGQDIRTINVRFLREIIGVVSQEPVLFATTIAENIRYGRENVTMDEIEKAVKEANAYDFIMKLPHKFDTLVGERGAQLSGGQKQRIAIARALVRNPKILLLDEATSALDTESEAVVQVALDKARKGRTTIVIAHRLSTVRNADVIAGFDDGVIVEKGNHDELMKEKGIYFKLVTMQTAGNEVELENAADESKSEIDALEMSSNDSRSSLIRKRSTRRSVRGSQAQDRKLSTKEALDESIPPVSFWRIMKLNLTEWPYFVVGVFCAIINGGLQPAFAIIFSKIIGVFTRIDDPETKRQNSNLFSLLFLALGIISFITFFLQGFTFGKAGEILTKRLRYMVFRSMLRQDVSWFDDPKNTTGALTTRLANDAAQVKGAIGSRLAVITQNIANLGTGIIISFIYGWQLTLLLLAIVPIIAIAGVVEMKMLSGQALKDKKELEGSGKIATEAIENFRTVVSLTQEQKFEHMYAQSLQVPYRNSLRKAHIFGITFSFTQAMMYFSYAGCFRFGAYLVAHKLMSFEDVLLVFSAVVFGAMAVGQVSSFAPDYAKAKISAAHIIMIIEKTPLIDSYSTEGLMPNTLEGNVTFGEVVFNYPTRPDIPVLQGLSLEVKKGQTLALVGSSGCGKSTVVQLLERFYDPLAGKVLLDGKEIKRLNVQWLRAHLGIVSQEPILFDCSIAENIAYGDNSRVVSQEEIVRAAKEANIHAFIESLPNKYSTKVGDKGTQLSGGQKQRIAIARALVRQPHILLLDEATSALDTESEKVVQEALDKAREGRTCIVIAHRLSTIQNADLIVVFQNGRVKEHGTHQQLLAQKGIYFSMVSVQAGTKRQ
The nature of test [2]: GFP-Q80 aggregate reduction, neuronal-like cells, cell-based, NGF-treated PC12, GFPQ80 (AID 1614).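 Also: lower means fewer inclusions and 0 means no inclusions at all.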 The conditions noted are these: PC12 NGF-treated GFP-polyQ80 inclusion reduction.
A short description of test [3]: signal quenchers or enhancers, Cy5 substrate/SSB – biochemical, NIH Clinical Collection, E. coli SSB, artefact control for HCV NS3 helicase inhibitor project (AID 743268; call rule not given here). The conditions noted are these: Cy5-oligo bound E. coli SSB, fluorescence interference.
Test [4] can be described thus: viability loss in pontine glioma line – cell-based, SU-DIPG-XIII, MIPE4.0, CellTiter-Glo, qHTS, dose response (AID 1347061; cut-off not given, nearly all actives have AC50 up to about 37 µM;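 also: cells exposed to compound for 48 hours before readout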). The conditions noted are these: CellTiter-Glo ATP luminescence. For orientation: In ATP-based viability assays light output follows the ATP content of the culture.
Test [5] in a line: viability loss in pontine glioma line – cell-based, JHH-DIPG-1, MIPE4.0, CellTiter-Glo, qHTS, dose response (AID 1347062; cut-off not given, nearly all actives have AC50 up to about 27 µM). The following applies: JHH-DIPG-1 viability, CellTiter-Glo ATP luminescence.
Test [6] in a line: viability loss in pontine glioma line – cell-based, SU-DIPG-IV, MIPE4.0, CellTiter-Glo, qHTS, dose response (AID 1347063; cut-off not given, nearly all actives have AC50 up to about 30 µM;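 also: compound exposure lasted 48 hours before the viability readout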). The following applies: CellTiter-Glo ATP luminescence.
A short description of test [7]: growth inhibition of DIPG cells – cell-based, MIPE4.0 library, CellTiter-Glo luminescence, qHTS (AID 1347066; cut-off not given, nearly all actives have AC50 up to about 30 µM;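 also: cells exposed to compound for 48 hours before readout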). The conditions noted are these: SU-DIPG-VI viability, CellTiter-Glo ATP luminescence.
A short description of test [8]: growth inhibition of DIPG cells – cell-based, MIPE5.0 library, qHTS (AID 1347068; cut-off not given, nearly all actives have IC50 up to about 30 µM). The following applies: SU-DIPG-XXV viability. In general terms: Quantitative high-throughput screening tests each substance at several concentrations.
In test [9] the test system is F380Y/beta1. The test can be described thus: BK channel mutant inhibitors and activators – cell-based, U2OS BacMam, thallium flux, beta subunits, selectivity assay, profiling panel (AID 1259406).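 Also: initial slope of Thallos dye fluorescence rise after thallium is added; log ratio against the mean of 0.3% DMSO vehicle wells on the same plate.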 The following applies: U2OS BacMam BK variants, at 30 µM.
For test [10], the system named is F380Y/beta4. Described as above. The following applies: U2OS BacMam BK variants, at 30 µM.
Test [11] concerns R275C/beta4. The description is as above. The conditions noted are these: U2OS BacMam BK variants, at 30 µM.
For test [12], the system named is R275C/Slo1WT/beta2. The description is as above. The conditions noted are these: U2OS BacMam BK variants, at 30 µM.
The test system of test [13] is Aerobactin synthetase IucA (Klebsiella pneumoniae). The experiment in a line: inhibition of K. pneumoniae IucA enzyme – biochemical, Tocris library, absorbance (AID 1345561; call rule not given here;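 also: 100% = enzyme without compound and 0% = no enzyme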). The conditions noted are these: purified IucA enzyme assay, absorbance (OD) read-out; stronger effect = lower value;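 tested at 8 µM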.

Records with an inconclusive call do not appear. The source made the active and inactive calls.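 The calls were made as follows, unless noted: active = thallium flux through the channel raised or lowered by more than 3 SD from vehicle-only wells, actives on both sides; inactive = the rest.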

For the compound `COc1c2occc2cc2ccc(=O)oc12`, the fluorescence slope change in test [1] was 78.2% (active). This compound also showed an inclusion score in test [2] of 2. Further, the fluorescence ratio in test [3] was 0.98 (inactive). Also, the outcome in [4], in [5], in test [6], in test [7] and in test [8] was inactive. The log fold change Tl+ flux in [9] is 0.0099 (inactive); in [10], 0.0241 (inactive); in test [11], 0.0801 (inactive); in test [12], 0.00849 (inactive).
As for `O=C1CN(/N=C/c2ccc([N+](=O)[O-])o2)C(=O)N1`, in test [1], the fluorescence slope change was 98.9% (active). The same compound gave an inclusion score in [2] of 2.
Consider `COC(=O)C1=C(C)NC(C)=C(C(=O)OCCN(C)Cc2ccccc2)C1c1cccc([N+](=O)[O-])c1` (stereo not drawn), for which the fluorescence slope change in [1] is 15.7% (inactive). The fluorescence ratio in test [3] was 1.15 (inactive). Besides, the log fold change Tl+ flux in test [9] is -0.0357 (inactive); in [10], -0.137 (active); in test [11], 0.196 (active); in [12] it was 0.00258 (inactive).
In the case of `COCCCOc1ccnc(CS(=O)c2nc3ccccc3[nH]2)c1C` (stereo not drawn), the fluorescence ratio in test [3] is 0.94 (inactive). The outcome in [4], in test [5], in test [6], in test [7] and in [8] was inactive.
On to `CN1C(=O)CC[C@H]1c1cccnc1`, for which the fluorescence slope change in test [1] was 94.5% (active). Moreover, the inclusion score in test [2] is 2. In addition, the fluorescence ratio in [3] was 1.01 (inactive).
As for `COc1ccccc1N1CCN(CCCCNC(=O)c2ccc(-c3ccc(C(C)=O)cc3)cc2)CC1`, the remaining activity in test [13] was 111% (inactive).
As for `COc1ccc2cc([C@H](C)C(=O)O)ccc2c1`, in [2], the inclusion score was determined as 2. Besides, the remaining activity in [13] is 75.8% (inactive). Moreover, the compound was called inactive in [4], in [5], in [6], in test [7] and in [8]. The log fold change Tl+ flux in [9] was 0.0107 (inactive); in [10], -0.000569 (inactive); in test [11], -0.0294 (inactive); in test [12] it was 0.0377 (inactive).
Turning to `CC(C)(C)NCC(O)c1ccc(O)c(CO)c1` (stereo not drawn), the inclusion score in test [2] worked out at 2. The fluorescence ratio in test [3] is 0.96 (inactive). For the same compound, the compound was called inactive in test [4], in [5], in test [6], in [7] and in test [8].
With `CCN(CC)CCOc1ccc(Cc2ccccc2)cc1`, the remaining activity in [13] was 100% (inactive). For the same compound, the outcome in test [7] and in test [8] was inactive.
The compound `N=c1nc(N2CCCCC2)cc(N)n1O` registered an inclusion score in [2] of 1. For the same compound, in test [3], the fluorescence ratio was 0.1 (active). Further, the remaining activity in test [13] is 109% (inactive). The result in test [4], in test [5], in [6] and in test [7] was inactive. In addition, the log fold change Tl+ flux in [9] is 0.0169 (inactive); in test [10], -0.0416 (inactive); in test [11], 0.0196 (inactive); in [12], 0.0414 (inactive).
Regarding `Clc1ccccc1CN1CCc2sccc2C1`, the compound was called inactive in test [4], in test [5], in test [7] and in test [8]. Besides, the log fold change Tl+ flux in test [9] is -0.0989 (active); in [10], -0.152 (active); in [11], -0.0465 (inactive); in [12], 0.00594 (inactive).
Consider `O=C(O)COCCN1CCN(C(c2ccccc2)c2ccc(Cl)cc2)CC1` (stereo not drawn), for which, in test [1], the fluorescence slope change is 28.7% (inactive). Also, the remaining activity in test [13] was 109% (inactive). Further, the compound was classed as inactive in test [4], in [5], in test [6] and in test [7]. Also, the log fold change Tl+ flux in [9] is 0.0627 (inactive); in test [10] it was 0.0511 (inactive); in test [11], 0.0338 (inactive); in test [12] it was -0.0639 (inactive).
On to `O=C(NCC1CCCCN1)c1cc(OCC(F)(F)F)ccc1OCC(F)(F)F` (stereo not drawn), for which the fluorescence ratio in test [3] is 1.08 (inactive). Moreover, the remaining activity in [13] was 117% (inactive). Further, the outcome in test [4], in test [7] and in test [8] was inactive.
With `CC1(C)[C@H](C(=O)O)N2C(=O)C[C@H]2S1(=O)=O`, the result in test [5], in test [6] and in test [7] was inactive.
